Test results taken from PubChem BioAssay (NCATS).
Records with an inconclusive call do not appear. Entries that show only a call come without a potency. Active and inactive are the calls of the source. Calls follow the shape of the dose curve; as a rule, active = well fitted activation curve with a large enough effect; inconclusive = small, poorly fitted or top-dose-only effect; inactive = flat fitted curve, though single readings scatter.

Test: Cellular Toxicity (caspase-3) H-4-II-E (AID 663);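 as to caspase-3 activation: cells exposed to compound for 16 hr before readout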
Conditions: H-4-II-E rat hepatoma; Potency: caspase-3 activation; series mostly up to 92.2 µM
Description: NIH Chemical Genomics Center [NCGC]
NIH Molecular Libraries Screening Centers Network [MLSCN]
National Institutes of Environmental Health Sciences [NIEHS]
National Toxicology Program [NTP]
We have developed a 1536-well cell-based assay for quantitative high throughput screening (qHTS) against a number of cell lines to determine in vitro caspase 3/7 of small molecules. This particular assay uses the H-4-II-E cell line which is derived from rat hepatoma.
NCGC Assay Protocol Summary:
The Caspase-Glo 3/7 assay (Promega) is a homogeneous method to measure caspase-3 and caspase-7 activities in cultured cells. The quantitation of caspase 3/7 activity is based on the cleavage of a peptide-aminoluciferin substrate. After caspase cleaves the substrate the free aminoluciferin is liberated and serves as the substrate of luciferase, which generates the light. The luminescent signal is proportional to amount of caspase 3/7 activity present.
Using the Caspase-Glo 3/7 assay, the amount of caspase 3/7 activity was measured in the H-4-II-E cell line with complete culture medium following compound treatment for 16 hours. The assay was performed in opaque white 1536-well plates. In the screen, tamoxifen and doxorubicin were used as positive controls. Library compounds were measured for their ability to cause the activation of caspase 3/7 in the cell line, as reflected by an increase in luminescence signal, in a concentration-dependent manner. Data were normalized to the controls for basal activity (DMSO only) and 100% stimulation (100 uM tamoxifen). AC50 values were determined from concentration-response data modeled with the standard Hill equation.
qHTS protocol for caspase 3/7 assay in H-4-II-E cells
[Step] [Parameter] [Value] [Description]
1. Reagent; 5 uL; 1500 H-4-II-E cells/well
2. Time; 5 hr; 37 °C incubation
4. Controls; 23 nL; Tamoxifen 0.23 uM to 100 uM & Doxorubicin 7.0 pM to 100 uM
5. Time; 16 hr; 37 °C incubation
6. Reagent; 5 uL; Caspase-Glo 3/7 reagent
7. Time; 20 min; Room Temperature
8. Detection; Luminescence; Viewlux plate reader
Keywords: caspase 3/7, apoptosis, H-4-II-E cell line, luminescence, NTPHTS, NTPHTS_NCGC, NIEHS, EPA, DSSTox, MLSMR, MLSCN, NIH Roadmap, qHTS, NCGC
Potency is read from the fitted curve at half-maximal effect.

SMILES	Potency
c1ccc2occc2c1	inactive
O=C(c1ccccc1)c1ccccc1	inactive
Oc1ccccc1	inactive
CC(C)C(C)(C)C(C)(C)C(C)(C)S	inactive
Brc1ccccc1-c1ccccc1	inactive
O=C(NO)c1ccccc1	inactive
Cc1ccc(O)cc1	inactive
Nc1c2ccccc2nc2ccccc12	31.6 µM (active)
O=C(Oc1ccccc1)c1ccccc1O	inactive
COc1cc(C=O)ccc1O	inactive
CC(C)(c1ccc(O)cc1)c1ccc(O)cc1	inactive
Nc1cccc2c(N)cccc12	inactive
CC(C)(C)c1ccc(O)c(O)c1	inactive
OCc1c[nH]c2ccccc12	inactive
CCCC(=O)c1cc(O)c(O)cc1O	inactive
CCCCC(CC)COC(=O)c1ccccc1C(=O)O (centres undefined)	inactive
C1=CC2C3C=CC(C3)C2C1 (centres undefined)	inactive
CC(=O)OC/C=C(C)/C=C/C=C(C)/C=C/C1=C(C)CCCC1(C)C	inactive
Cc1cc(C(C)(C)C)c(O)c(C(C)(C)C)c1	inactive
